Reference: the supplement of paper PMC8728848
About 410 targets per protein were measured; listed, in parts, are those with the strongest signals and a random draw of the rest.

Assays:
Assay in all cases: glycan array binding signal (z-score within array); higher = stronger binding
Conditions in all cases: glycan notation: IUPAC condensed, linker removed
[1] = target: Fuc(a1-2)Gal(b1-3)[Fuc(a1-4)]GlcNAc(b1-2)Man(a1-3)[Fuc(a1-2)Gal(b1-3)[Fuc(a1-4)]GlcNAc(b1-2)Man(a1-6)]Man(b1-4)GlcNAc(b1-4)GlcNAc
Procedure, shortened: (§1)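 The binding signal is a Z-score computed within each array. Data were drawn from 3228 arrays in the Consortium for Functional Glycomics database, restricted to those with a known protein sequence. Scores were averaged over arrays of the same protein sequence at different concentrations or buffers, and over linkers, and negative values can be taken as non-binding.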

[2] = target: Fuc(a1-2)[GalNAc(a1-3)]Gal(b1-4)GlcNAc
Procedure, shortened: as §1

[3] = target: Fuc(a1-2)[GalNAc(a1-3)]Gal(b1-4)GlcNAc(b1-2)Man(a1-3)[GalNAc(a1-3)[Fuc(a1-2)]Gal(b1-4)GlcNAc(b1-2)Man(a1-6)]Man(b1-4)GlcNAc(b1-4)GlcNAc
Procedure, shortened: as §1

[4] = target: Fuc(a1-3)[Gal(b1-4)]GlcNAc
Procedure, shortened: as §1

[5] = target: Fuc(a1-3)[Gal(b1-4)]GlcNAc(b1-2)Man(a1-3)[Fuc(a1-3)[Gal(b1-4)]GlcNAc(b1-2)Man(a1-6)]Man(b1-4)GlcNAc(b1-4)GlcNAc
Procedure, shortened: as §1

[6] = target: Fuc(a1-3)[Gal3S(b1-4)]GlcNAc
Procedure, shortened: as §1

[7] = target: Fuc(a1-3)[GalNAc(b1-4)]GlcNAc
Procedure, shortened: as §1

[8] = target: Gal(a1-3)Gal(b1-4)[Fuc(a1-3)]GlcNAc(b1-2)Man(a1-3)[Gal(a1-3)Gal(b1-4)[Fuc(a1-3)]GlcNAc(b1-2)Man(a1-6)]Man(b1-4)GlcNAc(b1-4)GlcNAc
Procedure, shortened: as §1

[9] = target: Gal(b1-3)GalNAc(b1-4)Gal(b1-4)Glc
Procedure, shortened: as §1

[10] = target: Gal(b1-3)GlcNAc(b1-2)Man(a1-3)[Gal(b1-3)GlcNAc(b1-2)Man(a1-6)]Man(b1-4)GlcNAc(b1-4)[Fuc(a1-6)]GlcNAc
Procedure, shortened: as §1

[11] = target: Gal(b1-3)[Fuc(a1-4)]GlcNAc(b1-2)Man(a1-3)[Gal(b1-3)[Fuc(a1-4)]GlcNAc(b1-2)Man(a1-6)]Man(b1-4)GlcNAc(b1-4)[Fuc(a1-6)]GlcNAc
Procedure, shortened: as §1

[12] = target: Gal(b1-4)GlcNAc(b1-2)[Gal(b1-4)GlcNAc(b1-4)]Man(a1-3)[Gal(b1-4)GlcNAc(b1-2)Man(a1-6)]Man(b1-4)GlcNAc(b1-4)GlcNAc
Procedure, shortened: as §1

[13] = target: Gal3S(b1-4)GlcNAc6S
Procedure, shortened: as §1

[14] = target: Gal4S(b1-4)GlcNAc
Procedure, shortened: as §1

[15] = target: GlcNAc(b1-2)Man(a1-3)[GlcNAc(b1-2)Man(a1-6)]Man(b1-4)GlcNAc(b1-4)GlcNAc
Procedure, shortened: as §1

[16] = target: GlcNAc(b1-4)GlcNAc(b1-4)GlcNAc(b1-4)GlcNAc(b1-4)GlcNAc
Procedure, shortened: as §1

[17] = target: Kdn(a2-3)Gal(b1-3)GlcNAc
Procedure, shortened: as §1

[18] = target: Neu5Ac(a2-3)Gal(b1-3)GalNAc(b1-3)Gal(a1-4)Gal(b1-4)Glc
Procedure, shortened: as §1

[19] = target: Neu5Ac(a2-3)Gal(b1-4)GlcNAc(b1-6)[Neu5Ac(a2-3)Gal(b1-3)]GalNAc
Procedure, shortened: as §1

[20] = target: Neu5Ac(a2-3)Gal(b1-4)[Fuc(a1-3)]GlcNAc(b1-3)Gal
Procedure, shortened: as §1

[21] = target: Neu5Ac(a2-3)Gal(b1-4)[Fuc(a1-3)]GlcNAc(b1-3)Gal(b1-4)GlcNAc
Procedure, shortened: as §1

[22] = target: Neu5Ac(a2-3)Gal(b1-4)[Fuc(a1-3)]GlcNAc6S
Procedure, shortened: as §1

[23] = target: Neu5Ac(a2-3)Gal6S(b1-4)GlcNAc
Procedure, shortened: as §1

[24] = target: Neu5Ac(a2-6)Gal(b1-4)GlcNAc6S
Procedure, shortened: as §1

[25] = target: Neu5Ac(a2-8)Neu5Ac(a2-3)Gal(b1-4)Glc
Procedure, shortened: as §1

[26] = target: Neu5Ac(a2-8)Neu5Ac(a2-8)Neu5Ac(a2-8)Neu5Ac(a2-3)[GalNAc(b1-4)]Gal(b1-4)Glc
Procedure, shortened: as §1

[27] = target: Neu5Ac9Ac(a2-3)Gal(b1-3)GlcNAc
Procedure, shortened: as §1

[28] = target: Neu5Gc(a2-3)Gal(b1-3)GlcNAc
Procedure, shortened: as §1

B1: CCL2 (Coprinopsis cinerea), B3GA02 (protein)
chain: MDSPAVTLSAGNYIIYNRVLSPRGEKLALTYPGRQRTPVTVSPLDGSSEQAWILRSYDSNSNTWTISPVGSPNSQIGWGAGNVPVVLPPNNYVWTLTLTSGGYNIQDGKRTVSWSLNNATAGEEVSIGADATFSGRWVIEKV
glycan array binding signal (z-score) [1]: -0.067 | glycan array binding signal (z-score) [2]: -0.286 | glycan array binding signal (z-score) [3]: -0.269 | glycan array binding signal (z-score) [4]: 0.752 | glycan array binding signal (z-score) [5]: 3.53 | glycan array binding signal (z-score) [6]: -0.279 | glycan array binding signal (z-score) [7]: 4.84 | glycan array binding signal (z-score) [8]: 4.37 | glycan array binding signal (z-score) [9]: -0.293 | glycan array binding signal (z-score) [10]: -0.283 | glycan array binding signal (z-score) [11]: -0.19 | glycan array binding signal (z-score) [12]: -0.268 | glycan array binding signal (z-score) [13]: -0.276 | glycan array binding signal (z-score) [14]: -0.26 | glycan array binding signal (z-score) [15]: -0.257 | glycan array binding signal (z-score) [16]: -0.255 | glycan array binding signal (z-score) [17]: -0.257 | glycan array binding signal (z-score) [18]: -0.278 | glycan array binding signal (z-score) [19]: -0.27 | glycan array binding signal (z-score) [20]: 5.39 | glycan array binding signal (z-score) [21]: 4.93 | glycan array binding signal (z-score) [22]: 4.45 | glycan array binding signal (z-score) [23]: 4.88 | glycan array binding signal (z-score) [24]: -0.205 | glycan array binding signal (z-score) [25]: -0.275 | glycan array binding signal (z-score) [26]: -0.286 | glycan array binding signal (z-score) [27]: -0.294 | glycan array binding signal (z-score) [28]: -0.282
